The full data set covers some 8,800 targets. This sample favours those with a hit. About 0.5% of all pairs of compound and target were hits.
What was measured:
Assay in all cases: log2 fold change, soluble protein after heating vs DMSO (PISA); higher = thermal stabilisation; K562 lysate, 10 uM; active = over 0.2 and 3.5 SD of the protein, either way, in both replicates (recomputed)
alvocidib = compound: CN1CC[C@H](c2c(O)cc(O)c3c(=O)cc(-c4ccccc4Cl)oc23)[C@H](O)C1 [alvocidib]
In short: (§1)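 Following dounce homogenisation of K562 pellets in PBS pH 7.4 with 1 mM MgCl2, crude extract at 1 mg/mL protein was incubated for 30 min with 10 μM compound. Aliquots were then heated for 3 min over 48°C-58°C and pooled, NP-40 was added to 0.5% at 4°C, and soluble protein was recovered as the supernatant at 21,000xg for 90 min. Channel-sum-equalised TMTpro 16plex LC-MS/MS quantified this protein. Each value, from duplicates, is a log-two fold change in thermal stability relative to solvent controls.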

Tubastatin A = compound: CN1CCc2c(c3ccccc3n2Cc2ccc(C(=O)NO)cc2)C1 [Tubastatin A]
In short: as §1

[1] = compound: CNC(=O)C1=CC=CC=C1NC2=NC(=NC=C2Cl)NC3=C(C=C(C=C3)N4CCOCC4)OC
In short: as §1

defactinib = compound: CNC(=O)c1ccc(Nc2ncc(C(F)(F)F)c(NCc3nccnc3N(C)S(C)(=O)=O)n2)cc1 [defactinib]
In short: as §1

[2] = compound: CNc1nc(-c2ccc3c(N)n[nH]c3c2)cc(N2C[C@@H](C(=O)NC3CCCCC3)CC[C@H]2C)n1
In short: as §1

encorafenib = compound: COC(=O)N[C@@H](C)CNc1nccc(-c2cn(C(C)C)nc2-c2cc(Cl)cc(NS(C)(=O)=O)c2F)n1 [encorafenib]
In short: as §1

[3] = compound: COC(=O)[C@H](CCSC)NC(=O)C1=C(C=C(C=C1)NC[C@H](CS)N)C2=CC=CC=C2
In short: as §1

alisertib = compound: COc1cc(Nc2ncc3c(n2)-c2ccc(Cl)cc2C(c2c(F)cccc2OC)=NC3)ccc1C(=O)O [alisertib]
In short: as §1

[4] = compound: COc1cc2nc(-c3cc(F)ccc3O)nc(N[C@@H]3CNC[C@H]3C(C)(C)O)c2cc1OC
In short: as §1

gefitinib = compound: COc1cc2ncnc(Nc3ccc(F)c(Cl)c3)c2cc1OCCCN1CCOCC1 [gefitinib]
In short: as §1

lapatinib = compound: CS(=O)(=O)CCNCc1ccc(-c2ccc3ncnc(Nc4ccc(OCc5cccc(F)c5)c(Cl)c4)c3c2)o1 [lapatinib]
In short: as §1

pictilisib = compound: CS(=O)(=O)N1CCN(Cc2cc3nc(-c4cccc5[nH]ncc45)nc(N4CCOCC4)c3s2)CC1 [pictilisib]
In short: as §1

crizotinib = compound: C[C@@H](Oc1cc(-c2cnn(C3CCNCC3)c2)cnc1N)c1c(Cl)ccc(F)c1Cl [crizotinib]
In short: as §1

[5] = compound: C[C@H](C1=CC=C(C=C1)C(=O)NC2=C3C=CNC3=NC=C2)N
In short: as §1

duvelisib = compound: C[C@H](Nc1ncnc2nc[nH]c12)c1cc2cccc(Cl)c2c(=O)n1-c1ccccc1 [duvelisib]
In short: as §1

gandotinib = compound: Cc1cc(Nc2cc(CN3CCOCC3)c3nc(C)c(Cc4ccc(Cl)cc4F)n3n2)n[nH]1 [gandotinib]
In short: as §1

tozasertib = compound: Cc1cc(Nc2cc(N3CCN(C)CC3)nc(Sc3ccc(NC(=O)C4CC4)cc3)n2)n[nH]1 [tozasertib]
In short: as §1

doramapimod = compound: Cc1ccc(-n2nc(C(C)(C)C)cc2NC(=O)Nc2ccc(OCCN3CCOCC3)c3ccccc23)cc1 [doramapimod]
In short: as §1

bafetinib = compound: Cc1ccc(NC(=O)c2ccc(CN3CC[C@H](N(C)C)C3)c(C(F)(F)F)c2)cc1Nc1nccc(-c2cncnc2)n1 [bafetinib]
In short: as §1

[6] = compound: Cc1cccc(CC(=O)N2CCc3c2ccc(-c2cn(C)c4ncnc(N)c24)c3F)n1
In short: as §1

Measured: log2 fold change

SNX6, A0A0A0MRI2
inactive: alvocidib 0.076 | Tubastatin A -0.051 | [1] 0.004 | defactinib 0.008 | [2] -0.024 | encorafenib 0.007 | [3] 0.171 | alisertib -0.008 | [4] -0.003 | gefitinib -0.01 | lapatinib -0.008 | pictilisib 0.018 | crizotinib -0.062 | [5] 0.2 | duvelisib 0.003 | gandotinib -0.134 | tozasertib 0.022 | doramapimod -0.012 | bafetinib -0.04 | [6] -0.088

SLC27A2 (UniProt O14975)
Sequence of UniProt O14975 (O14975 whole entry, looked up): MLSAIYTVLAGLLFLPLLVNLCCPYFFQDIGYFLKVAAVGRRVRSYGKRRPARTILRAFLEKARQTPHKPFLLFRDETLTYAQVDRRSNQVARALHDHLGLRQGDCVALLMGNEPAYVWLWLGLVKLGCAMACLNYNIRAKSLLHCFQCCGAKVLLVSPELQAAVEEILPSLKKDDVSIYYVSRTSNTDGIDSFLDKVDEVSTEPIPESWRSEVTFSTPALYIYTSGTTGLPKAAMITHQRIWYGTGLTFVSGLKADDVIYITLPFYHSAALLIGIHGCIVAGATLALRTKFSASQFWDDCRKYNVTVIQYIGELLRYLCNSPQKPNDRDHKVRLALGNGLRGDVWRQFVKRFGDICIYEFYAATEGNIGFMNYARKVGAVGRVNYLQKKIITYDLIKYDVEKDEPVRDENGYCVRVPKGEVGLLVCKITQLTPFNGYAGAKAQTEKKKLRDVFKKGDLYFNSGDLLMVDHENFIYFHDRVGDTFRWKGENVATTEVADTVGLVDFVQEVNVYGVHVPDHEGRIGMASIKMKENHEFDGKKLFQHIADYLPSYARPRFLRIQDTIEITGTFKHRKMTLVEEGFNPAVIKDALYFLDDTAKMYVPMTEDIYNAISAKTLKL
inactive: alvocidib 0.005 | Tubastatin A -0.009 | [1] 0.216 | defactinib -0.044 | [2] 0.172 | encorafenib 0.063 | [3] 0.019 | alisertib 0.002 | [4] 0.017 | gefitinib -0.089 | lapatinib 0.063 | pictilisib -0.049 | crizotinib -0.092 | [5] -0.067 | duvelisib 0.031 | gandotinib 0.286 | tozasertib 0.117 | doramapimod 0.064 | bafetinib 0.015 | [6] -0.014

SH3GL1 (UniProt Q99961)
Sequence of UniProt Q99961 (Q99961 whole entry, looked up): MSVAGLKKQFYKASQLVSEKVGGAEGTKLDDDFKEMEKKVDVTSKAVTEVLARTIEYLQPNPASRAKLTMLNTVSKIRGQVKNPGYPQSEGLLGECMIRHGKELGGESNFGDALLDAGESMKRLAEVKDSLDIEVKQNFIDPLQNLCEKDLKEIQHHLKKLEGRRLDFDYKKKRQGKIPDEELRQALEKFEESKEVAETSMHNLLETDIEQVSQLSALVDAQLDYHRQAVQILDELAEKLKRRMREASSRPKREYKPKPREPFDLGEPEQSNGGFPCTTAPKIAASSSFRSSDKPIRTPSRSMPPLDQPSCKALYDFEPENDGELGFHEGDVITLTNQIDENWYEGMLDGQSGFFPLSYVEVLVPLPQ
inactive: alvocidib 0.017 | Tubastatin A -0.109 | [1] 0.01 | defactinib 0.03 | [2] -0.003 | encorafenib -0.02 | [3] -0.042 | alisertib -0.011 | [4] 0.009 | gefitinib 0.002 | lapatinib 0.013 | pictilisib 0.005 | crizotinib -0.017 | [5] 0.028 | duvelisib 0.023 | gandotinib 0.009 | tozasertib 0.013 | doramapimod 0.025 | bafetinib -0.001 | [6] -0.063

SHCBP1 (UniProt Q8NEM2)
Sequence of UniProt Q8NEM2 (Q8NEM2 whole entry, looked up): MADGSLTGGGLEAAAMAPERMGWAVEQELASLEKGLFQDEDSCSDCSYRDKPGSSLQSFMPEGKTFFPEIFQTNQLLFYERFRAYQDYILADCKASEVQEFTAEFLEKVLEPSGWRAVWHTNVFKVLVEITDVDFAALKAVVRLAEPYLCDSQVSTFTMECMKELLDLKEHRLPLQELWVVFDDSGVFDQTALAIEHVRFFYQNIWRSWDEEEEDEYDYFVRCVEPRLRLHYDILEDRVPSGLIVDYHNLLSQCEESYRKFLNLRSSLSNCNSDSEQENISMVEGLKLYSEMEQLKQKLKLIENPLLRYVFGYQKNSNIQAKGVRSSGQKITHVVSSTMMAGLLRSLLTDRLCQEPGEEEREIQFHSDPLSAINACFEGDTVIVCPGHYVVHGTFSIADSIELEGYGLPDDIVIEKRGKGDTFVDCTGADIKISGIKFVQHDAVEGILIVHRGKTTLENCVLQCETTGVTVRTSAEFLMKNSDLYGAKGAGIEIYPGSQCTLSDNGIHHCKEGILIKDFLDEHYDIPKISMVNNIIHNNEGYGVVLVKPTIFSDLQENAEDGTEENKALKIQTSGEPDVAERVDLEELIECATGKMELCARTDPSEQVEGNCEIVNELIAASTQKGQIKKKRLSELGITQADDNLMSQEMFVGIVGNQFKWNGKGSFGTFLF
inactive: alvocidib 0.001 | Tubastatin A -0.122 | [1] -0.043 | defactinib 0.012 | [2] -0.084 | encorafenib 0.049 | [3] -0.003 | alisertib 0.088 | [4] -0.015 | gefitinib 0.055 | lapatinib 0.061 | pictilisib 0.046 | crizotinib -0.029 | [5] -0.043 | duvelisib 0.028 | gandotinib -0.031 | tozasertib 0.059 | doramapimod 0.028 | bafetinib -0.073 | [6] 0.078

SHKBP1 (UniProt Q8TBC3)
Sequence of UniProt Q8TBC3 (Q8TBC3 whole entry, looked up): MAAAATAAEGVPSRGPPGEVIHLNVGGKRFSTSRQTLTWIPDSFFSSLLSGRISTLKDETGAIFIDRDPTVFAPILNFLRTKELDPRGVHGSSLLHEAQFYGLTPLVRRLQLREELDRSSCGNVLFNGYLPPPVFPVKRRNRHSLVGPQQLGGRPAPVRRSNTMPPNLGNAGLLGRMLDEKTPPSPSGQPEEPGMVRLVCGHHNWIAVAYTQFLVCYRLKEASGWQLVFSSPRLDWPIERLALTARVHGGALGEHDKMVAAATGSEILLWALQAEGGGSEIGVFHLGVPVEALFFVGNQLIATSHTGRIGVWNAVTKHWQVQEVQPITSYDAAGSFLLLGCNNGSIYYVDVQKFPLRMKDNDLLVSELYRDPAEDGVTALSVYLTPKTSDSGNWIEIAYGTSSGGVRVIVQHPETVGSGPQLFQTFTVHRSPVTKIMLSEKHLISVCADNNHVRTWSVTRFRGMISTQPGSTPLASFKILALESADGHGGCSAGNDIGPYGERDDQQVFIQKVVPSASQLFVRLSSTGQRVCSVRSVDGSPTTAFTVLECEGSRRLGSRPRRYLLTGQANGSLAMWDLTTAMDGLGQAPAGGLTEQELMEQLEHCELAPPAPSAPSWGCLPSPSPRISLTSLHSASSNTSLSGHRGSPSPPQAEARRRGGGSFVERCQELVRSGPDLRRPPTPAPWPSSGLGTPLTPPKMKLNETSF
active: [3] 0.274
inactive: alvocidib -0.038 | Tubastatin A -0.018 | [1] -0.002 | defactinib 0.115 | [2] 0.046 | encorafenib -0.05 | alisertib 0.019 | [4] 0.001 | gefitinib 0.023 | lapatinib -0.027 | pictilisib -0.045 | crizotinib -0.009 | [5] -0.045 | duvelisib 0.055 | gandotinib 0.034 | tozasertib -0.009 | doramapimod 0.005 | bafetinib -0.04 | [6] 0.055

SKA1 (UniProt Q96BD8)
Sequence of UniProt Q96BD8 (Q96BD8 whole entry, looked up): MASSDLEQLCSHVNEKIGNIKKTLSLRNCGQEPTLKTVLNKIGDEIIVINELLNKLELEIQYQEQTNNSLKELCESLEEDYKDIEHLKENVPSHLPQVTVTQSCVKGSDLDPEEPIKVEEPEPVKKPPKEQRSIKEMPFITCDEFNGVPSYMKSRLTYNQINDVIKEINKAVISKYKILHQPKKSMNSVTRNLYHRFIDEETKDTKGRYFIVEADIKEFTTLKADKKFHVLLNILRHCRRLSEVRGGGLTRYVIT
inactive: alvocidib -0.046 | Tubastatin A -0.064 | [1] 0.001 | defactinib 0.015 | [2] -0.008 | encorafenib 0.129 | [3] -0.055 | alisertib -0.017 | [4] 0.017 | gefitinib -0.006 | lapatinib 0.001 | pictilisib 0.043 | crizotinib 0.009 | [5] -0.032 | duvelisib 0.042 | gandotinib 0.001 | tozasertib 0.086 | doramapimod 0.037 | bafetinib -0.029 | [6] 0.024

SSBP3 (UniProt Q9BWW4)
Sequence of UniProt Q9BWW4 (Q9BWW4 whole entry, looked up): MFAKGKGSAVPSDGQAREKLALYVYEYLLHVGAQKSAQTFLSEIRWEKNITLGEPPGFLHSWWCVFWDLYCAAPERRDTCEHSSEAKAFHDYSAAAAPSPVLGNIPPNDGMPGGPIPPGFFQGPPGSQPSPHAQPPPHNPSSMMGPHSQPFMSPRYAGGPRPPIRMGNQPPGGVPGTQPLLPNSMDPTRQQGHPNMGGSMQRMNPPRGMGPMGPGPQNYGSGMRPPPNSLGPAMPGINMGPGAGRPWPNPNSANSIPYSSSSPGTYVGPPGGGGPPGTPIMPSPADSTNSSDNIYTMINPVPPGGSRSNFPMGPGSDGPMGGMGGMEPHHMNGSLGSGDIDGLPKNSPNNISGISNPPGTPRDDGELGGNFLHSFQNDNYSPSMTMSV
inactive: alvocidib 0.028 | Tubastatin A 0.074 | [1] 0 | defactinib 0.072 | [2] 0.008 | encorafenib 0.032 | [3] 0.02 | alisertib 0.018 | [4] -0.016 | gefitinib -0.054 | lapatinib 0.039 | pictilisib -0.158 | crizotinib 0.018 | [5] -0.014 | duvelisib 0.019 | gandotinib -0.019 | tozasertib -0.041 | doramapimod 0.014 | bafetinib -0.06 | [6] 0.029

STARD3 isoform 3 (UniProt Q14849)
Sequence of UniProt Q14849 (Q14849 whole entry, looked up): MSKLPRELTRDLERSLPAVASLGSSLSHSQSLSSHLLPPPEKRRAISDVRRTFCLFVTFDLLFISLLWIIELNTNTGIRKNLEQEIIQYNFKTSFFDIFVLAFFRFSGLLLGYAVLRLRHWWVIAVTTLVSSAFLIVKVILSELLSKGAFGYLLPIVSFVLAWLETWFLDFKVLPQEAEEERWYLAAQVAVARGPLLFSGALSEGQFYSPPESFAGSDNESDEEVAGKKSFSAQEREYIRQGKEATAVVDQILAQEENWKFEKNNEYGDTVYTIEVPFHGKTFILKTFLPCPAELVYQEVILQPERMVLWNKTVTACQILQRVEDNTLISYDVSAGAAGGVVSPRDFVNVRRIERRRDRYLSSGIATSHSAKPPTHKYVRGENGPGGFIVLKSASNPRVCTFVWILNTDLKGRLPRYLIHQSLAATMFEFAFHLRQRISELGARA
inactive: alvocidib -0.037 | Tubastatin A 0.079 | [1] 0.004 | defactinib -0.019 | [2] 0.068 | encorafenib -0.029 | [3] 0.055 | alisertib -0.007 | [4] -0.059 | gefitinib 0.081 | lapatinib -0.094 | pictilisib -0.087 | crizotinib -0.024 | [5] -0.072 | duvelisib -0.005 | gandotinib 0.027 | tozasertib -0.075 | doramapimod 0.021 | bafetinib -0.209 | [6] 0.084
